From PubChem BioAssay (NCI)
Values joined by “and” are separate entries in the source; they are usually repeats but may differ in a detail not shown here. Equal values may be shown once. About 83,000 compounds went through this panel and 20% of them were active in at least one assay; those are over-represented in the sample as a whole.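 Growth was measured after 48 h exposure to one concentration of compound in 96-well plates. Values under 10 count as active.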 Active and inactive are the calls of the source.

Test system: HL-60(TB) leukemia
Test: NCI-60 one-dose screen, 48 h (100 = growth as untreated, 0 = no growth, -100 = all killed)
Settings: 10 µM unless noted

SMILES	growth
O=C1OC(c2nc3ccccc3s2)=C/C1=C\c1ccc(O)cc1	98.2% (inactive)
O=C(CCc1nnc(Cn2cnc3nc[nH]c3c2=O)o1)c1nc2ncccc2[nH]1	99.9% (inactive)
O=C1C[C@@H]2/C(=C(O)\C=C\c3ccccc3)C(=O)C=C[C@@H]2O1	13.3% (inactive)
Cc1ccc(NC(=O)Nc2ccc(-c3cccnc3)cc2N2CCC(CO)CC2)cc1	13.9% (inactive)
CC(C)(C)c1cnc(CSc2cnc(NC(=O)C3CCNCC3)s2)o1	-40.4% (active)
N#CC(C#N)N=Nc1ccc(Br)cc1	-10.7% (active)
CC(=O)Nc1ccc(S(N)(=O)=O)cc1	101% (inactive)
O=C(O)c1ccc(OCc2ccccc2)cc1	103% (inactive)
c1cnc2c(-c3nc4ccc5[nH]ncc5c4c4c3CCCC4)c[nH]c2c1	41.5% (inactive)
C=CCc1nc2ccccc2s1	105% (inactive)
Clc1ccc(Sc2cnc(-c3ccccc3)o2)cc1	99.5% (inactive)
O=C(c1ccc(Cl)cc1Cl)N1CCOCC1	105% (inactive)
COc1ccccc1OC(=O)Oc1ccccc1OC	101% (inactive) and 98.4% (inactive)
Nc1nc2ccccc2c2c1S(=O)(=O)c1ccc(Cl)cc1C2=O	-24.2% (active)
CC(C)(C)OC(=O)N1CCc2c(sc3ncnc(N/N=C/c4cccc(Br)c4)c23)C1	71.8% (inactive)
O=C(Nc1cccc(Cl)c1)c1cc2ccccc2cc1O	5.85% (active) and -13.6% (active)
COC(=O)c1ccccc1Cl	97.3% (inactive)
O=C(Nc1cccc(-n2cc(-c3ccncc3)c(-c3ccc(O)c(Cl)c3)n2)c1)Nc1cccc(C(F)(F)F)c1	-11.6% (active)
CCOC(=O)C1=C(N)Oc2cc(OC)ccc2C1c1ccc(F)c(F)c1 (centres undefined)	-9% (active)
CCSc1nc(Cl)c(C#N)c(-c2ccc(F)cc2)n1	81.3% (inactive)
COc1ccc(/C=C\c2nc3ccccc3s2)cc1OP(=O)(O)O	-1.37% (active)
COc1ccc(Br)c2c1C(=O)CC2	151% (inactive)
CCCCC(=O)Nc1ncc(Cc2ccc(Cl)cc2)s1	66.1% (inactive)
O=C(/C=C/CN1CCOCC1)Nc1cc2c(Nc3ccc(F)c(Cl)c3F)ncnc2cc1OCCOC(F)F	76.9% (inactive)
CCc1cccc2c3c(sc12)C(c1ccc(Cl)cc1)C(C#N)=C(N)O3 (centres undefined)	-8.89% (active)
O=C(NCCc1ccccc1)/C(=C\c1ccc(Cl)cc1Cl)NC(=O)c1ccccc1	112% (inactive)
CCN(CC)CCOc1ccc(-c2nc3cc(Cl)ccc3s2)cc1	-74.2% (active)
CN(C)c1ccc(/C=C(\C#N)c2ccccc2)cc1	-9.62% (active) and 16% (inactive) and 9.8% (active)
O=C(Cc1ccccc1)Nc1nc(O)c(/C=C2\C(=O)C=Cc3ccccc32)s1	103% (inactive)
